# The source made the active and inactive calls.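 The calls were made as follows: active = NF-kB reporter IC50 at most 10 µM, IL-8 IC50 within fivefold of it with bacterial filtrate but not with TNF-alpha; inactive = the rest.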
# Target: Interleukin-8 (Homo sapiens) (UniProt P10145)
# Assay: inhibitors of NFkB activation in CF airway cells, SAR follow-up, KKLEB cells, panel, IL8 HTRF, NFkB-GFP (AID 651592);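 also: immortalized cystic fibrosis airway epithelial KKLEB cells with an NF-kB GFP reporter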
# Settings: PAF/TNFa-induced NFkB-GFP / IL8 HTRF, mean of runs
# Sequence of Interleukin-8 (Homo sapiens) (P10145 whole entry, looked up): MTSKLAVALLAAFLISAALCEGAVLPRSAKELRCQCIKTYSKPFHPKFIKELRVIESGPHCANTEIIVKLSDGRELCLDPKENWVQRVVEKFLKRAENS
row,SMILES,outcome
1,O=C(Nc1ccc(N2CCN(C(=O)c3ccc(F)cc3)CC2)cc1)c1cccnc1,active
2,CCOc1ccc(NCc2cc3c(-c4ccc(OC)c(OC)c4)nn(-c4ccccc4)c3[nH]c2=O)cc1,active
3,O=C(Nc1ccc(N2CCN(C(=O)c3ccccc3)CC2)cc1)c1ccccc1,active
4,CCOc1ccc(NCc2cc3c(C(C)(C)C)nn(-c4ccc(Cl)cc4)c3[nH]c2=O)cc1,active
5,O=C(Nc1ccc(N2CCN(C(=O)c3ccccc3)CC2)cc1)c1cccc(Br)c1,active
6,O=C(Nc1ccc(N2CCN(C(=O)c3ccccc3Cl)CC2)cc1)c1ccccn1,active
7,O=C(Nc1ccc(N2CCN(C(=O)c3ccccc3F)CC2)cc1)c1ccccn1,active
8,O=C(Nc1ccc(N2CCN(C(=O)c3ccccc3Cl)CC2)cc1)c1cncc(Br)c1,active
9,O=C(Nc1ccc(N2CCN(C(=O)c3ccccc3)CC2)cc1)c1ccccn1,active
10,O=C(Nc1ccc(N2CCN(C(=O)c3ccccc3F)CC2)cc1)c1cc(Br)cc(Br)c1,active
11,O=C(Nc1ccc(N2CCN(C(=O)c3ccc(F)cc3)CC2)cc1)c1cccc(Br)c1,active
12,O=C(Nc1ccc(N2CCN(C(=O)c3ccc(F)cc3)CC2)cc1)c1ccccn1,active
13,Cc1ccc(CNCc2cc3c(C(C)(C)C)nn(-c4ccccc4)c3[nH]c2=O)cc1,active
14,O=C(Nc1ccc(N2CCN(C(=O)c3ccccc3)CC2)cc1)c1cc(Br)cc(Br)c1,active
15,O=C(Nc1ccc(N2CCN(C(=O)c3ccccc3Cl)CC2)cc1)c1ccccc1,inactive
16,O=C(Nc1ccc(N2CCN(C(=O)c3ccccc3)CC2)cc1)c1cncc(Br)c1,active
17,Cc1ccc(NCc2cc3c(C(C)(C)C)nn(-c4ccccc4)c3[nH]c2=O)cc1,active

row,SMILES,outcome
1,O=C(Nc1ccc(N2CCN(C(=O)c3ccccc3Cl)CC2)cc1)c1cc(Br)cc(Br)c1,active
2,O=C(Nc1ccc(N2CCN(C(=O)c3ccc(F)cc3)CC2)cc1)c1ccncc1,active
3,O=C(Nc1ccc(N2CCN(C(=O)c3ccccc3F)CC2)cc1)c1cccc(Br)c1,active
4,CCOc1ccc(NCc2cc3c(-c4ccc(F)cc4)nn(-c4ccccc4)c3[nH]c2=O)cc1,active
5,O=C(Nc1ccc(N2CCN(C(=O)c3ccccc3F)CC2)cc1)c1ccccc1,active
6,O=C(Nc1ccc(N2CCN(C(=O)c3ccccc3Cl)CC2)cc1)c1cccc(Br)c1,active
7,O=C(Nc1ccc(N2CCN(C(=O)c3ccc(F)cc3)CC2)cc1)c1ccccc1,active
8,O=C(Nc1ccc(N2CCN(C(=O)c3ccccc3Cl)CC2)cc1)c1cccnc1,active
9,O=C(Nc1ccc(N2CCN(C(=O)c3ccc(F)cc3)CC2)cc1)c1cncc(Br)c1,active
10,CCOc1ccc(NCc2cc3c(C(C)(C)C)nn(-c4ccccc4)c3[nH]c2=O)cc1,active
11,O=C(Nc1ccc(N2CCN(C(=O)c3ccccc3F)CC2)cc1)c1cccnc1,active
12,O=C(Nc1ccc(N2CCN(C(=O)c3ccccc3Cl)CC2)cc1)c1ccncc1,active
13,O=C(Nc1ccc(N2CCN(C(=O)c3ccccc3)CC2)cc1)c1ccncc1,active
14,CCOc1ccc(NCc2cc3c(C)nn(-c4ccccc4)c3[nH]c2=O)cc1,active
15,O=C(Nc1ccc(N2CCN(C(=O)c3ccc(F)cc3)CC2)cc1)c1cc(Br)cc(Br)c1,active
16,O=C(Nc1ccc(N2CCN(C(=O)c3ccccc3)CC2)cc1)c1cccnc1,active
17,O=C(Nc1ccc(N2CCN(C(=O)c3ccccc3F)CC2)cc1)c1ccncc1,active
